Reference: PubChem BioAssay
Calls of active or inactive are those of the source.

Assays:
[1] = anti-His antibody binders, primary screen, artefact control for SMM control protein annotation, biochemical, small-molecule microarray, 635 nm fluorescence (AID 1128); conditions: anti-His Alexa647 antibody binding, higher = more signal;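 note: score merges feature fluorescence with signal-to-noise for each printed compound spot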
[2] = test system: Human papillomavirus type 1a E7 protein (residues 1-88); experiment: HPV1a E7 small-molecule binders, primary screen, biochemical, small-molecule microarray, residues 1-88, 635 nm (AID 1129); conditions: small-molecule microarray binding, fluorescence 635 nm; higher = more signal
[3] = target: Focal adhesion kinase 1 (Homo sapiens) (UniProt Q05397); experiment: small-molecule microarray binders of FAK, primary screen, biochemical, 635/667 nm fluorescence, BSA, DTT (AID 1130); conditions: PTK2 binding, 635 nm fluorescence, higher = more signal;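 note: composite of spot emission at 667 nm and signal to noise over triplicate slides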
Focal adhesion kinase 1 (Homo sapiens), sequence (Q05397 whole entry, looked up): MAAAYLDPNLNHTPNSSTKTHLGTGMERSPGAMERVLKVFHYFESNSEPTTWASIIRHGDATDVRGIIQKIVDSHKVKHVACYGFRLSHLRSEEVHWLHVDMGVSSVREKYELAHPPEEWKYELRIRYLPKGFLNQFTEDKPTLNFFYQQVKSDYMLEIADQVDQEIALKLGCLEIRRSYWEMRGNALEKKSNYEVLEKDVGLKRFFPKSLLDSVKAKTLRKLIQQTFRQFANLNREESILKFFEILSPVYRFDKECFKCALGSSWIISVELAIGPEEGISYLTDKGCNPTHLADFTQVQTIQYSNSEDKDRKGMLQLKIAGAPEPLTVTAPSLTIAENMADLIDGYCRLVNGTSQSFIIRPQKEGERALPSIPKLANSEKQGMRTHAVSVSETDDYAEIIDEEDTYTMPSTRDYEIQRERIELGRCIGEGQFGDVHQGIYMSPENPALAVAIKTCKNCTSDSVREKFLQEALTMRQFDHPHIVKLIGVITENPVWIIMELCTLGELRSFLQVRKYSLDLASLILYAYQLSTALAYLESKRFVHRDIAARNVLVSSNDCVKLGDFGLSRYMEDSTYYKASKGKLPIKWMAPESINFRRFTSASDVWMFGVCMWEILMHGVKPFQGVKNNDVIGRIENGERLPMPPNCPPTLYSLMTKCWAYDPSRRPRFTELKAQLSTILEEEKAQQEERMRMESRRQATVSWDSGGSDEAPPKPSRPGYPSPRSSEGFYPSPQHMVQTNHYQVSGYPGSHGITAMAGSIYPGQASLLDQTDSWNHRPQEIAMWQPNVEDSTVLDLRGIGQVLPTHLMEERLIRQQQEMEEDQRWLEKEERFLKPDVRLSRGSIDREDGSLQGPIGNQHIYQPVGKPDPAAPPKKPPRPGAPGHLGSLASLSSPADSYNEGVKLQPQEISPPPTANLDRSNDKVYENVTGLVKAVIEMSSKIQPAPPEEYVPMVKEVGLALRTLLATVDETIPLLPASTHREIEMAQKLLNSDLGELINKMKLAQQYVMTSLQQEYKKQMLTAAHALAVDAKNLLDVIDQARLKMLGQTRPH

[4] = test system: Fibrinogen (Alexa647-labelled); experiment: fibrinogen binders on compound microarrays, profiling panel, artefact control for SMM control-protein annotation, biochemical, small-molecule microarray, 635/667 nm fluorescence (AID 1131); conditions: fibrinogen-A647 binding fluorescence, higher = more signal;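 note: z-score merges 667 nm fluorescence with per-spot signal-to-noise over triplicate slides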
[5] = target: Follistatin (Homo sapiens) (UniProt P19883); experiment: follistatin binders on small-molecule microarrays, primary screen, biochemical, small-molecule microarray, 635/667 nm fluorescence (AID 1132); conditions: FST binding, 635 nm fluorescence, higher = more signal
Follistatin (Homo sapiens), sequence (P19883 whole entry, looked up): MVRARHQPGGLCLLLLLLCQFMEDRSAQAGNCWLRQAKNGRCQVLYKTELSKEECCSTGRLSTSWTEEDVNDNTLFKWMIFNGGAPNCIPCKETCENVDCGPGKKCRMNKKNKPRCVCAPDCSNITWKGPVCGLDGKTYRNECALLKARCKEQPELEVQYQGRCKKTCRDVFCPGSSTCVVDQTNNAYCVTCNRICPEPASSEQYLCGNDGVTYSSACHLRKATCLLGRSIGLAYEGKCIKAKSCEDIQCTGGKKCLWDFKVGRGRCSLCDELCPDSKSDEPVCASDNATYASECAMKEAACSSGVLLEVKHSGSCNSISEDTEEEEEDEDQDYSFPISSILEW

[6] = target: Fibroblast growth factor 2 (Homo sapiens) (UniProt P09038); experiment: FGF2 binders on small-molecule microarrays, primary screen, biochemical, small-molecule microarray, 635/667 nm fluorescence (AID 1133); conditions: small-molecule microarray binding, FGF2, fluorescence 635/667; higher = more signal
Fibroblast growth factor 2 (Homo sapiens), sequence (P09038 whole entry, looked up): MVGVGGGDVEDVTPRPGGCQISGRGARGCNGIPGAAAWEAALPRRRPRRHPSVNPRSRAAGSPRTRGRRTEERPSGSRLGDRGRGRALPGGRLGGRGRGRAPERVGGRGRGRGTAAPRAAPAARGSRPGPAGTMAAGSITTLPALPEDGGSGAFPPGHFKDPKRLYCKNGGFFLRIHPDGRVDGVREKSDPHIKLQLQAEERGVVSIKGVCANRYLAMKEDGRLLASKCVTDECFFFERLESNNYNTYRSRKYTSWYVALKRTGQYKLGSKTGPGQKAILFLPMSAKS

[7] = mitochondrial membrane potential change in A549 cells, profiling panel, cell-based, JC-1 fluorescence, basal, 24 h, 100 nL (AID 1138); conditions: higher = more signal;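 note: A549 lung adenocarcinoma cells under basal conditions with no added stimulus; test concentration not given here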
Lefty1 = Lefty1 binders on small-molecule microarrays, primary screen, biochemical, small-molecule microarray, 635/667 nm fluorescence (AID 1139); conditions: small-molecule microarray binding, fluorescence 635/667; higher = more signal
[8] = test system: wheat germ agglutinin (Triticum aestivum), Alexa647-labelled; experiment: wheat germ agglutinin binders on compound microarrays, profiling panel, artefact control for SMM control-protein annotation, biochemical, small-molecule microarray, 635/667 nm fluorescence (AID 1140); conditions: WGA-A647 binding, 635 nm fluorescence, higher = more signal;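 note: score merges 667 nm feature emission with signal to noise over triplicate slides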
[9] = target: Luciferin 4-monooxygenase (Photinus pyralis) (UniProt P08659); experiment: firefly luciferase enzyme inhibitors, primary screen, biochemical, luminescence, purified enzyme, 2006 set (AID 1141); conditions: SteadyGlo luminescence, 30 min, higher = more signal, called active from +8 up or from −8 down;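 note: cell-free assay with purified firefly luciferase at 100 ng per well in PBS; test concentration not given here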
Luciferin 4-monooxygenase (Photinus pyralis), sequence (P08659 whole entry, looked up): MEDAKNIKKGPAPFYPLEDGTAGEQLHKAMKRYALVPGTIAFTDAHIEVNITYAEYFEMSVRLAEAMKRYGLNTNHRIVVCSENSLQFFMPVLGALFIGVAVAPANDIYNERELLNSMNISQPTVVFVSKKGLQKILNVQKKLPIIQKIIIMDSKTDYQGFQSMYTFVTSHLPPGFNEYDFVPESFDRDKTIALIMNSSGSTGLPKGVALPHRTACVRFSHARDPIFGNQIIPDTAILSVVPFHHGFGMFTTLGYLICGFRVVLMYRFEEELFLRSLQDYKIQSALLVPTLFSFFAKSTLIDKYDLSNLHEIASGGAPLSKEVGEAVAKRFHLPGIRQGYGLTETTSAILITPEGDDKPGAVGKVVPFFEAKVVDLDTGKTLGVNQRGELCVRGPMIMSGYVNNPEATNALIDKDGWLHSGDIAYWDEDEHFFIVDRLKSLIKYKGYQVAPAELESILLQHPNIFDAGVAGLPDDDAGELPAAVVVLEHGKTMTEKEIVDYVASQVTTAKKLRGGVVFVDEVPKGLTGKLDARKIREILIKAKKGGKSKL

[10] = test system: Wnt5a (protein binding on small-molecule microarray); experiment: Wnt5a binders on small-molecule microarray, primary screen, biophysical, 635/667 nm fluorescence (AID 1142); conditions: 635 nm fluorescence, higher = more signal;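 note: fluorescence read at 667 nm with signal to noise per printed feature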
[11] = cell viability in Huh7 cells, primary screen, cytotoxicity control for HCV replication inhibitor project, CellTiter-Glo luminescence, basal, 48 h (AID 1143); conditions: Huh7 HCV replicon, higher = more signal, called active from +8 up or from −8 down;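 note: Huh7 hepatoma cells carrying a hepatitis C replication reporter with no stimulus; test concentration not given here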
[12] = CREB reporter modulators without forskolin, primary screen, cell-based, PC12, CRE-LacZ reporter, unstimulated (AID 1145); conditions: no forskolin, luminescence, 4.5 h, higher = more signal, called active from +8 up or from −8 down
[13] = CREB reporter modulators under forskolin, primary screen, cell-based, PC12, CRE-LacZ reporter, forskolin-stimulated (AID 1146); conditions: luminescence, 4.5 h, higher = more signal, called active from +8 up or from −8 down;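 note: PC12 cells with 6xCRE LacZ reporter stimulated by forskolin 10 µM; beta-galactosidase reporter signal reflecting CREB driven transcription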
[14] = target: Streptavidin (Streptomyces avidinii) (UniProt P22629); experiment: streptavidin binders on small-molecule microarray, primary screen, artefact control for SMM compound annotation, biophysical, 635/667 nm fluorescence (AID 1147); conditions: streptavidin binding, higher = more signal;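 note: signal reflects streptavidin binding to arrayed compounds as a control protein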
Streptavidin (Streptomyces avidinii), sequence (P22629 whole entry, looked up): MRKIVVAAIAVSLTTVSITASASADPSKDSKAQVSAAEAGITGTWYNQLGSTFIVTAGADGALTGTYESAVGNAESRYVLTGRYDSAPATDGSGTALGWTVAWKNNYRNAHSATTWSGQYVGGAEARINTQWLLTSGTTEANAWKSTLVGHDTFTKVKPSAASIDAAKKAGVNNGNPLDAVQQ

[15] = small-molecule binders of probe aInhba, primary screen, biochemical, small-molecule microarray, 635/667 nm fluorescence (AID 1148); conditions: higher = more signal;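 note: score merges 667nm spot fluorescence with signal-to-noise for antibody binding to printed compounds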
Torsin-1A (Homo sapiens) [16] = target: Torsin-1A (Homo sapiens) (UniProt O14656); experiment: torsin A binders from cell lysate, primary screen, small-molecule microarray, wild-type, 635/667 nm (AID 1149); conditions: COS7 hTOR1A-WT lysate, 635 nm fluorescence, higher = more signal
Torsin-1A (Homo sapiens), sequence (O14656 whole entry, looked up): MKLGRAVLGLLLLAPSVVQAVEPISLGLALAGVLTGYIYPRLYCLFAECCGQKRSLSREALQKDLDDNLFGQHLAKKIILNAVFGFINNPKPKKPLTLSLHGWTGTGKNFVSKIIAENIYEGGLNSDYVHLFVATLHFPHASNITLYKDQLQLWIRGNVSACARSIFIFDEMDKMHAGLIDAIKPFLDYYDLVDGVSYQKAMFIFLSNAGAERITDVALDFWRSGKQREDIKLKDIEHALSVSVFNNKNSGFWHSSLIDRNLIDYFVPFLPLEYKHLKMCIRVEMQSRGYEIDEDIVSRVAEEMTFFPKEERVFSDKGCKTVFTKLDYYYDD

Torsin-1A (Homo sapiens) [17] = target: Torsin-1A (Homo sapiens) (UniProt O14656); experiment: small-molecule binders of mutant TOR1A in lysate, primary screen, cell lysate, small-molecule microarray, COS7 lysate, 635/667 nm fluorescence (AID 1150); conditions: COS7 hTOR1A mutant lysate, 635 nm fluorescence, higher = more signal;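 note: score pools 667 nm emission and signal to noise measuring lysate protein binding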
[18] = test system: Sonic hedgehog protein (Shh); experiment: small-molecule binders of Shh protein, primary screen, biochemical, small-molecule microarray, 635/667 nm fluorescence (AID 1151); conditions: small-molecule microarray binding, 635 nm fluorescence; higher = more signal;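 note: Shh protein binding to compounds spotted on small-molecule microarray slides; score combines spot fluorescence intensity with signal-to-noise across triplicate slides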

Row | SMILES | composite z-score [1] | composite z-score [2] | composite z-score [3] | composite z-score [4] | composite z-score [5] | composite z-score [6] | z-score [7] | composite z-score (Lefty1) | composite z-score [8] | z-score [9] | composite z-score [10] | z-score [11] | z-score [12] | z-score [13] | composite z-score [14] | composite z-score [15] | composite z-score (Torsin-1A (Homo sapiens) [16]) | composite z-score (Torsin-1A (Homo sapiens) [17]) | composite z-score [18]
1 | C[C@H]1COC(=O)[C@@H]2CCCN2C(=O)[C@@H](C)COC(=O)[C@@H]2CCCN2C1=O | -0.451 | -0.367 | 0.213 | -0.135 | 0.0429 | 0.1 | 1.05 | 0.308 | -0.468 | -0.515 (inactive) | 0.0246 | -0.0001 (inactive) | 0.613 (inactive) | -0.881 (inactive) | -0.269 | 0.0086 | -0.213 | 0.25 | 0.355
2 | Cc1ccc(S[C@]2(C(=O)NCCN3CCOCC3)CC(=O)N(C3Cc4ccccc4C3)[C@@H]2c2ccc(CO)cc2I)cc1 | 0.0031 | -0.521 | 0.355 | 0.0025 | -1.23 | -1.41 | 1.3 | -1.21 | 1.01 | -0.83 (inactive) | -0.149 | -2.98 (inactive) | 0.531 (inactive) | 0.174 (inactive) | -0.658 | 0.0756 | -0.434 | -0.131 | -0.678
3 | COCC(=C=CC[C@H](O)c1ccc(OCCO)cc1)C[C@H](O)c1ccccn1 | -0.0301 | 0.401 | -0.389 | -0.263 | 0.193 | 0.0116 | 1.92 | 0.233 | -0.32 | -2.45 (inactive) | -0.0253 | -0.23 (inactive) | 3.18 (inactive) | -1.44 (inactive) | -0.65 | -0.018 | -0.353 | 0.904 | 1.05
4 | CO[C@H]1COC(=O)[C@@H](C)COC(=O)[C@H](Cc2ccccc2)NC(=O)CC=C[C@H]1C | -1.35 | -0.0007 | -0.62 | 0.177 | 0.932 | 0.771 | 1.04 | 1.27 | -0.457 | -0.897 (inactive) | -0.0116 | -0.317 (inactive) | 0.432 (inactive) | -0.968 (inactive) | -0.666 | -0.0889 | 0.268 | 0.0916 | 1.85
5 | CO[C@H]1COC(=O)CC=C[C@H](C)[C@@H](OC)COC(=O)[C@H](Cc2ccccc2)NC(=O)CC=C[C@@H]1C | -1.1 | -2.59 | 0.264 | -1.23 | 1.42 | 1.34 | 1.39 | 1.59 | -0.324 | -1.06 (inactive) | -0.359 | -0.89 (inactive) | 0.248 (inactive) | -0.802 (inactive) | -0.234 | -0.408 | 0.45 | 0.593 | 2.05
6 | CN1C2C=C(c3ccc(CO)cc3)C(C3C(=O)N(C(N)=O)C(=O)C32)C1c1cccs1 (stereo unspecified) | -0.734 | -0.343 | -0.0644 | -0.25 | -0.513 | -0.676 | 1.38 | 0.358 | -0.543 | -1.49 (inactive) | -0.25 | -0.975 (inactive) | 2.09 (inactive) | -1.5 (inactive) | -0.487 | -0.0791 | 0.0899 | 0.782 | 1.4
7 | CC(C)[Si]1(C(C)C)OCc2cc(C3CC3)nc(-c3ccccc3)c21 | -1.42 | -0.722 | -0.294 | -0.742 | 0.441 | -0.5 | 0.325 | -0.165 | -0.625 | -0.525 (inactive) | -0.125 | -1.63 (inactive) | 0.339 (inactive) | -1.08 (inactive) | -0.0842 | -0.108 | 0.188 | 0.127 | 0.545
8 | CCN1C(C)=C(C(=O)OC)[C@@H](c2ccccc2)N2C(=O)[C@@]3(C(=O)OC)O[C@@]12[C@@H]1C(=O)CCC[C@@H]13 | -0.116 | -0.356 | -0.315 | -1.47 | 1.29 | 1.01 | 0.862 | 1.48 | -1.05 | -2.3 (inactive) | 0.365 | -0.419 (inactive) | 0.462 (inactive) | -0.51 (inactive) | -0.213 | 0.115 | 0.385 | 0.353 | 2.02
9 | C[C@@H]1NC(=O)CC=C[C@@H](C)[C@@H]2C=C[C@H](O)[C@@H](COC(=O)[C@H](C)NC(=O)CC=C[C@@H](C)[C@@H]3C=C[C@H](O)[C@@H](COC1=O)O3)O2 | -0.689 | -0.453 | 0.365 | -0.917 | 1.29 | 0.859 | -0.0173 | 1.41 | -0.833 | -0.595 (inactive) | 0.0414 | -3.48 (inactive) | -0.925 (inactive) | -0.89 (inactive) | -0.664 | -0.0581 | 0.436 | 0.104 | 1.04
